# This is a sample that favours compounds with a hit; in the whole collection about 2.3% have one here.
# Kir21 block – Kir2.1 (mouse) channel inhibition; P35561; HEK293-Kir2.1, FluxOR thallium flux fluorescence; active compounds read low; B-score at 10 µM; hit rate 0.85% among 310,000; AID 1672;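 active = fluorescence ratio B-score at or below minus 3 SD of library scores, with starting-brightness B-score within 2 SD, cut at about -4.2 in these data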;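 note: channel flux triggered by added potassium and thallium sulfate stimulus; B-score of peak minus minimum fluorescence over baseline after thallium stimulus; more negative B-score means stronger Kir2.1 block with less thallium influx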
# Rce1 inhib – inhibitors of yeast Ras-converting enzyme. yeast membranes, quenched prenylated peptide cleavage fluorescence. calls only. hit rate 0.27% among 290,000. AID 2563;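 active = fall in fluorescence gain of 50% or more versus controls, with final raw signal at or below 3038400; inconclusive = same 50% fall but final raw signal above 3038400; inactive = fall in fluorescence gain under 50%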;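 note: plate controls were neutral control wells for no effect and wells lacking membranes for full effect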
# Target sequence (Q03530 whole entry, looked up): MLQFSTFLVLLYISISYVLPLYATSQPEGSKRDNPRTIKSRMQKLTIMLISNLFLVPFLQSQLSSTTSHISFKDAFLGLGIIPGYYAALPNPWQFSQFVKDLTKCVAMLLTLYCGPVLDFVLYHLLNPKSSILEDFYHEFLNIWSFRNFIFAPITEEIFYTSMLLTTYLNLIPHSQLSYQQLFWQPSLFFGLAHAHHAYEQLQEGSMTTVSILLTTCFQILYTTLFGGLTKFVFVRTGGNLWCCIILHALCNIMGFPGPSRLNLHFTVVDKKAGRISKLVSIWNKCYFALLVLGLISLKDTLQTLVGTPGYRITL
# PfM18AAP inh – PfM18AAP enzyme inhibition; recombinant PfM18AAP, H-Glu-NHMec fluorogenic cleavage; inhibition, % at 7.35 µM; hit rate 1.2% among 290,000; AID 1822;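 active = inhibition above the campaign mean inhibition over all tested compounds plus 3 SD, cut at about 28% in these data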;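 note: 0% = plate median of test compound wells and 100% = 2 mM ZnCl2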
# DNA FID counter – fluorescent intercalator displacement, NS3 helicase counter-screen; inhibition, % at 7.9 µM; DNA fluorescent intercalator displacement, fluorescence; hit rate 0.17% among 290,000; in the data active = inhibition above about 37%;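 note: 0% = vehicle and 100% = reference compound; higher means more ethidium bromide displaced from hairpin DNA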
# * marks the source's active call; other numbers are inactive results; i = inactive; ? = inconclusive; nt = not tested or not shown; + = active, no number.
SMILES,Kir21 block,Rce1 inhib,PfM18AAP inh,DNA FID counter
COc1ccc(OC)c(-c2csc(NC(=O)CSc3nnnn3C)n2)c1,0.8,i,nt,nt
O=C(Cc1ccccc1F)Nc1cc(Cl)ccc1N1CCCC1,-0.57,i,16,-18
Cc1ccc(C)c(N(C(=O)c2csnn2)C(C(=O)NC2CCCC2)c2cccnc2)c1 (configuration not stated),-0.28,i,-5,-18
c1ccc2c(NCCc3c[nH]c4ccccc34)c3ccccc3nc2c1,-12*,i,-21,21
Cc1cc(N2CCCC2)ccc1NC(=O)CN1C(=O)NC(C)(c2ccccc2)C1=O (configuration not stated),0.6,i,30*,-14
O=C(Nc1ccc(NC(=O)c2ccc(S(=O)(=O)c3ccccc3)cc2)cc1)c1ccccc1,-1.3,i,3,46*
C=C(C)CC(NCc1ccco1)c1ccc(OC)cc1 (configuration not stated),-5.4*,i,-9,3
COc1ccc(OC)c(/C=N/NC(=O)CCc2c(C)n[nH]c2C)c1,0.03,i,-7,-10
CC(C)Nc1nc(Cl)nc(N(C#N)CN2C(=O)c3ccccc3C2=O)n1,-5.2*,i,3,-2
CCOC(=O)c1c(NC(=O)CSc2n[nH]c(-c3ccco3)n2)sc(C)c1C,0.35,i,31*,-34
Cc1cc(Cl)c(OCCOCCN2CCCC(C)C2)c(Br)c1 (configuration not stated),-4.3*,i,-7,24
CCOC(=O)CSc1nc2c(sc(=S)n2-c2ccccc2OC)c(=O)n1-c1ccccc1OC,2,i,-1,-29
CCOC(=O)Cn1c(=N)n(CCOc2ccc(Br)cc2)c2ccccc21,-6.4*,i,-15,28
O=C1c2c(O)cc(O)cc2O[C@H](c2ccc(O)cc2)[C@H]1O,0,i,nt,nt
Cc1cc(C)c(C)c(S(=O)(=O)N2CCSCC2)c1C,-4.5*,i,-12,-11
Cc1ccc[n+](-c2[nH]c(=O)sc2/C=N/N=C(\[O-])CCn2c3ccccc3c3ccccc32)c1,1.2,i,-3,-8
CN(C)S(=O)(=O)c1cccc(CSCc2cccc(S(=O)(=O)N(C)C)c2)c1,-3,i,-8,-25
Cc1ccc2c(c1)c1c(n2CC(O)CNC2CCCCC2)CCCC1 (configuration not stated),-7.9*,i,4,29
CCOc1ccccc1NC(=O)CSc1nccn1-c1ccccc1,-7*,i,0,-15
O=C(CC1SC(=O)NC1=O)Oc1ccc(/C=N/NC(=O)c2ccccc2O)cc1 (configuration not stated),0.45,i,4,-10
COc1cc(C(=O)NCc2nnc(SCC(=O)Nc3nc4ccccc4s3)o2)cc(OC)c1OC,-0.35,i,31*,-44
C=CCn1c(N2CCCCCC2)nc2c1c(=O)n(C)c(=O)n2C,0.99,+,1,-23
COC(=O)c1cc(N=CC2=C(O)CC(C)(C)CC2=O)cc(C(=O)OC)c1,-0.88,i,30*,-16
Cc1ccccc1CN(C)CC(=O)NC(C)CCc1ccccc1 (configuration not stated),-11*,i,6,-6
Cc1cc(C)c(NC(=O)CCCN2CCN(C)CC2)c(C)c1,-2,i,-8,-1
SMILES,Kir21 block,Rce1 inhib,PfM18AAP inh,DNA FID counter
O=C(NCCN1CCOCC1)c1ccc(NS(=O)(=O)c2ccccc2)cc1,0.78,i,2,-5
COC(=O)C1=C(C)N(Cc2ccccc2)C(=O)N[C@H]1c1ccccc1,-0.17,i,-5,-28
CC(=O)c1ccc2oc3ccccc3c(=O)c2c1,0.04,i,-1,-8
COc1cc(/C=N/N=C/c2cc(OC)c(O)c(OC)c2)cc(OC)c1O,-0.33,i,30*,13
COc1ccc(CCNC(=O)c2cc3c(=O)n4ccccc4nc3n(CC3CCCO3)c2=N)cc1OC (configuration not stated),-0.03,nt,0,10
CC(=O)c1c(C)[nH]c(=S)c(C#N)c1-c1ccc(Cl)cc1,0.44,i,-3,-3
COc1ccc(-c2nc(CC(=O)O)cs2)cc1,-0.09,i,-9,-3
CN(C)CCN(C(=O)c1cc(Cl)sc1Cl)c1nc2ccc(F)cc2s1,-0.47,i,3,2
O=C(Nc1ccc(Cl)c(Cl)c1)c1ccc(Cl)c(Cl)c1,-0.45,i,3,-4
O=S(=O)(c1ccc(Cl)cc1)N1CCCc2ccccc21,-4.6*,i,1,-14
Cc1ccc(S(=O)(=O)Cc2cn3cccnc3n2)cc1,-2.4,+,0,4
CCN1CCN(c2nc(C)nc3c2sc(=S)n3C)CC1,nt,nt,34*,4
NC(=O)CSc1nnc(-c2cccs2)n1Cc1ccco1,1.2,i,-1,0
Cc1noc(C)c1COC(=O)C1(c2cccc(F)c2)CCCC1,-4.3*,i,-3,-18
O=C1CSC(=S)N1/N=C/c1cc(Br)ccc1O,0.38,i,35*,-11
Cc1ccc(S(=O)(=O)CCC(=O)Nc2sccc2C#N)cc1,-4.6*,i,nt,nt
COC(=O)C1=C(C)N(Cc2ccccc2)C(=NCc2cccc(C(F)(F)F)c2)N[C@H]1c1cccc(F)c1,-5.6*,i,9,31
COc1ccc2ccccc2c1-c1sc(Nc2ccccc2)n[n+]1-c1ccc(F)cc1,-5.6*,i,-6,19
CNC(=O)CSCc1cnn(-c2ccccc2)c1-n1cccc1,-0.6,i,-7,-14
Cc1ccc2oc(=O)c(/C=C(\O)c3sc(C)nc3C)nc2c1,-2.3,i,29*,-3
CCOC(=O)c1[nH]ncc1CN1CCc2ccc(NC(=O)C3CCCO3)cc2C1 (configuration not stated),0.12,i,3,-9
Cc1ccc(S(=O)(=O)Nc2cccnc2Oc2ccc(Cl)cc2)cc1,-5*,i,10,-25
Fc1ccc(/C=N/Nc2nn[nH]n2)cc1,-0.24,i,21,-1
COCCCNC(=S)NCCNc1nc2cc(C)cc(C)c2cc1C#N,-0.15,+,9,-14
COc1ccc(CNC(=O)c2sc3nc4c(c(C(F)(F)F)c3c2N)CCC4)cc1,-5.1*,i,4,-2
SMILES,Kir21 block,Rce1 inhib,PfM18AAP inh,DNA FID counter
Cc1ccc(NC(=O)COc2coc(CN3CCN(c4ccccc4)CC3)cc2=O)cc1,-2.3,i,nt,nt
O=c1c2ccccc2cnn1Cc1n[nH]c(=S)n1-c1ccc(F)c(Cl)c1,-1.6,i,21,-9
CCC(CC)c1nc(C#N)c(NC(C)c2ccccc2)o1 (configuration not stated),-6.1*,i,4,-31
CCOc1ccc(C(=O)N(Cc2ccccc2)c2cccc(C)c2)cc1OC,1.7,i,6,-62
COc1cc(C2C(C(=O)c3cc4ccccc4o3)=C(O)C(=O)N2CCN2CCOCC2)ccc1OCCC(C)C (configuration not stated),0.68,i,4,-36
O=C1Nc2ccccc2C(=O)C1(Cl)Cc1ccccc1 (configuration not stated),-5.2*,i,17,2
CC(C)CC(=O)/C(=C\c1ccc(Cl)cc1Cl)n1cncn1,-8.2*,i,21,-5
Cc1ccc(C)c(NC(=O)C(C)N2C(=O)c3ccccc3C2=O)c1 (configuration not stated),-0.09,i,2,-3
CCC(=O)NC1=C(Cl)C(=O)C(NC(=O)CC)=C(Cl)C1=O,nt,nt,-38,4
Cc1ccc(NC(=O)C2=C(c3ccccc3)S(=O)(=O)CCS2(=O)=O)cc1,-5.7*,i,-10,1
